These results are taken from PubChem BioAssay (EPA / NIEHS).

“And” between values parts separate entries of the source, which are not always exact repeats. Identical values can stand only once. The source made the active and inactive calls. Rule for the calls: active = hit-call score of the fitted dose curve at least 0.9, where 1 is the maximum; inactive = score below 0.9.

Test [1] can be described thus: BSK_hDFCGF_SRB: Viability Assessment in the BioMAP Diversity Plus: hDFCGF Assay (AID 2283061).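 Note: cells exposed to compound for 24 h before the read.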 The following applies: primary human foreskin fibroblasts. Summed up: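 Cells were dosed with test chemical, cultured 24 h, fixed with 10% TCA, then stained with 0.1% SRB and read at 560 nm. The fibroblasts were human foreskin primary cells, and DMSO served as baseline.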

Read-out in test [2]: TIMP metallopeptidase inhibitor 1 (TIMP1), TIMP1 (gene 7076)
Put plainly: BSK_hDFCGF_TIMP1: BioMAP Diversity Plus: hDFCGF Assay for TIMP metallopeptidase inhibitor 1 (TIMP1) Biomarker Activity (AID 2283062). The following applies: primary human foreskin fibroblasts; actives raise or lower the signal. Summed up: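 Fibroblasts from human foreskin are treated with test chemical and harvested at 24 h. TIMP-1 is quantified by ELISA, and gain or loss of signal is scored against DMSO.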

Read-out in test [3]: Monokine induced gamma interferon (MIG), CXCL9 (gene 4283)
Put plainly: BSK_hDFCGF_MIG: BioMAP Diversity Plus: hDFCGF Assay for Monokine induced gamma interferon (MIG) Biomarker Activity (AID 2283063). Particulars: primary human foreskin fibroblasts; actives raise or lower the signal. Summed up:
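MIG signal, determined by ELISA, reflects 24 h chemical exposure of human skin primary fibroblasts. DMSO serves as negative control and baseline.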

Read-out in test [4]: Matrix Metallopeptidase 1 (MMP1), MMP1 (gene 4312)
Kind of test: BSK_hDFCGF_MMP1: BioMAP Diversity Plus: hDFCGF Assay for Matrix Metallopeptidase 1 (MMP1) Biomarker Activity (AID 2283064). Particulars: primary human foreskin fibroblasts; actives raise or lower the signal. A digest of the protocol:
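Primary human foreskin fibroblasts exposed to chemicals for 24 h; MMP1 measured by ELISA. Cytotoxicity tracked by SRB staining in parallel cultures; bidirectional fit relative to DMSO.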

Read-out in test [5]: Vascular cell adhesion molecule 1 (VCAM1), VCAM1 (gene 7412)
Put plainly: BSK_hDFCGF_VCAM1: BioMAP Diversity Plus: hDFCGF Assay for Vascular cell adhesion molecule 1 (VCAM1) Biomarker Activity (AID 2283065).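 For AC50: VCAM-1 protein level quantified by ELISA after 24 h chemical exposure.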 Particulars: primary human foreskin fibroblasts; actives raise or lower the signal. A digest of the protocol:
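Cells are dosed, cultured for 24 h, then VCAM-1 is quantified by ELISA; signal increases and decreases are both fitted relative to DMSO.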

Read-out in test [6]: Plasminogen activator inhibitor-1 (PAI1), SERPINE1 (gene 5054)
Put plainly: BSK_hDFCGF_PAI1: BioMAP Diversity Plus: hDFCGF Assay for Plasminogen activator inhibitor-1 (PAI1) Biomarker Activity (AID 2283066). The following applies: primary human foreskin fibroblasts; actives raise or lower the signal. Summed up:
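Human foreskin fibroblast primary cells, 24 h chemical exposure; PAI-1 measured by ELISA. Bidirectional fitting relative to DMSO; parallel cultures stained with SRB for total protein to flag overt cytotoxicity.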

Read-out in test [7]: Intercellular Adhesion Molecule 1 (ICAM1), ICAM1 (gene 3383)
Put plainly: BSK_KF3CT_ICAM1: BioMAP Diversity Plus: KF3CT Assay for Intercellular Adhesion Molecule 1 (ICAM1) Biomarker Activity (AID 2283067). The following applies: primary human keratinocytes with fibroblasts; actives raise or lower the signal. A digest of the protocol: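 Dose the keratinocyte/fibroblast co-culture, wait 24 h, measure ICAM-1 by ELISA, then fit increases or decreases against DMSO. Cytotoxicity is checked in parallel cultures by SRB total-protein staining.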

Read-out in test [8]: Interferon-gamma inducible Protein 10 (IP10), CXCL10 (gene 3627)
Kind of test: BSK_KF3CT_IP10: BioMAP Diversity Plus: KF3CT Assay for Interferon-gamma inducible Protein 10 (IP10) Biomarker Activity (AID 2283068). The following applies: primary human keratinocytes with fibroblasts; actives raise or lower the signal. A digest of the protocol: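 KF3CT co-culture (keratinocytes + foreskin fibroblasts), 24 h compound, IP-10 by ELISA; bidirectional fit vs DMSO baseline.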

Test [9] in a line: BSK_KF3CT_SRB: Viability Assessment in the BioMAP Diversity Plus: KF3CT Assay (AID 2283069).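 Note: fitted for both signal gain and loss against DMSO baseline.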 The following applies: primary human keratinocytes with fibroblasts. Summed up:
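Human keratinocyte and foreskin fibroblast co-culture exposed to chemical for 24 h. Total protein measured in parallel cultures by 0.1% sulforhodamine B staining after 10% TCA fixation, read at 560 nm; bidirectional fit relative to DMSO.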

Read-out in test [10]: Interleukin-1 alpha (IL1a), IL1A (gene 3552)
Put plainly: BSK_KF3CT_IL1a: BioMAP Diversity Plus: KF3CT Assay for Interleukin-1 alpha (IL1a) Biomarker Activity (AID 2283070). The following applies: primary human keratinocytes with fibroblasts; actives raise or lower the signal. Summed up: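 Primary human keratinocyte plus foreskin fibroblast co-culture, dosed and measured at 24 h in 96-well plates. IL-1a level quantified by ELISA; bidirectional fit relative to DMSO.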

Read-out in test [11]: TIMP metallopeptidase inhibitor 2 (TIMP2), TIMP2 (gene 7077)
Put plainly: BSK_KF3CT_TIMP2: BioMAP Diversity Plus: KF3CT Assay for TIMP metallopeptidase inhibitor 2 (TIMP2) Biomarker Activity (AID 2283071). Particulars: primary human keratinocytes with fibroblasts; actives raise or lower the signal. Summed up: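 Co-culture of human primary keratinocytes and foreskin fibroblasts, measured 24 h after chemical dosing. TIMP-2 quantified by ELISA and fitted in both directions relative to DMSO. Cytotoxicity checked in parallel cultures by SRB total-protein staining.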

Read-out in test [12]: C-C motif chemokine 2 (Homo sapiens) (UniProt P13500)
Put plainly: BSK_KF3CT_MCP1: BioMAP Diversity Plus: KF3CT Assay for Monocyte Chemoattractant Protein 1 (MCP1/CCL2) Biomarker Activity (AID 2283073). Particulars: primary human keratinocytes with fibroblasts; actives raise or lower the signal. A digest of the protocol:
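Keratinocytes and foreskin fibroblasts were co-cultured, dosed with chemical, and sampled 24 h later. MCP-1 was quantified by ELISA, and the endpoint was analyzed with bidirectional fitting using DMSO as negative control.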

Read-out in test [13]: Matrix Metallopeptidase 9 (MMP9), MMP9 (gene 4318)
Kind of test: BSK_KF3CT_MMP9: BioMAP Diversity Plus: KF3CT Assay for Matrix Metallopeptidase 9 (MMP9) Biomarker Activity (AID 2283074). Particulars: primary human keratinocytes with fibroblasts; actives raise or lower the signal. Summed up: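 Human keratinocyte and foreskin fibroblast co-culture exposed to chemicals for 24 h; MMP9 biomarker measured by ELISA, bidirectional fitting relative to DMSO; cytotoxicity tracked by SRB total protein staining in parallel cultures.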

Read-out in test [14]: urokinase plasminogen activator (uPA), PLAU (gene 5328)
Kind of test: BSK_KF3CT_uPA: BioMAP Diversity Plus: KF3CT Assay for urokinase plasminogen activator (uPA) Biomarker Activity (AID 2283075). The following applies: primary human keratinocytes with fibroblasts; actives raise or lower the signal. A digest of the protocol: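 Primary human keratinocyte/foreskin fibroblast co-culture exposed to chemical; uPA measured by ELISA at 24 h. Bidirectional fit versus DMSO, with parallel SRB total-protein staining for cytotoxicity.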

Read-out in test [15]: CD40, CD40 (gene 958)
Put plainly: BSK_LPS_CD40: BioMAP Diversity Plus: LPS Assay for CD40 Biomarker Activity (AID 2283076). Particulars: primary human HUVEC with PBMC; actives raise or lower the signal. A digest of the protocol: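 CD40 signal, measured by ELISA, is fitted in both directions relative to DMSO vehicle. The system is an LPS-driven human vascular primary co-culture of endothelial cells and PBMC, sampled 24 h after compound addition.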

Read-out in test [16]: E-selectin (Homo sapiens) (UniProt P16581)
Kind of test: BSK_LPS_Eselectin: BioMAP Diversity Plus: LPS Assay for Eselectin Biomarker Activity (AID 2283077). Particulars: primary human HUVEC with PBMC; actives raise or lower the signal. Summed up:
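Signal of E-selectin, detected by ELISA, served as the endpoint; cells were umbilical vein endothelium with PBMC, read 24 h after treatment. DMSO defined baseline, and both increases and decreases were fitted.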

Test [17] can be described thus: BSK_LPS_SRB: Viability Assessment in the BioMAP Diversity Plus: LPS Assay (AID 2283079).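 Note: total protein by sulforhodamine B absorbance as a cytotoxicity measure; measured one day after compound addition; fitted in both directions against DMSO so loss or gain of signal counts.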 The following applies: primary human HUVEC with PBMC. A digest of the protocol: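 Overt cytotoxicity was gauged by sulforhodamine B total-protein staining in a primary human vascular endothelial and mononuclear cell co-culture 24 h post-dosing. Activity was fitted in both directions relative to DMSO.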

Read-out in test [18]: Interleukin-1 alpha (IL1a), IL1A (gene 3552)
Put plainly: BSK_LPS_IL1a: BioMAP Diversity Plus: LPS Assay for Interleukin-1 alpha (IL1a) Biomarker Activity (AID 2283080). Particulars: primary human HUVEC with PBMC; actives raise or lower the signal. A digest of the protocol: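 Measured: IL-1 alpha via ELISA at 24 h in LPS-activated human umbilical vein endothelium–PBMC co-culture. Baseline: DMSO, bidirectional fitting.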

Read-out in test [19]: Transforming growth factor beta 1 (TGFb1), TGFB1 (gene 7040)
Put plainly: BSK_KF3CT_TGFb1: BioMAP Diversity Plus: KF3CT Assay for Transforming growth factor beta 1 (TGFb1) Biomarker Activity (AID 2283072). The following applies: primary human keratinocytes with fibroblasts; actives raise or lower the signal. A digest of the protocol:
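Human keratinocyte/foreskin fibroblast co-culture; TGF-b1 measured by ELISA 24 h after dosing, fitted bidirectionally versus DMSO. Cytotoxicity checked in parallel cultures by total protein (SRB staining, 560 nm).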

Read-out in test [20]: Interleukin-8 (IL8), CXCL8 (gene 3576)
Put plainly: BSK_LPS_IL8: BioMAP Diversity Plus: LPS Assay for Interleukin-8 (IL8) Biomarker Activity (AID 2283078). Particulars: primary human HUVEC with PBMC; actives raise or lower the signal. A digest of the protocol:
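Endothelial cells and PBMC from human donors are co-cultured, treated with chemicals and LPS, then assayed for IL-8 by ELISA after 24 h. Parallel SRB staining (0.1% SRB after 10% TCA fixation, 560 nm) flags cytotoxicity.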

E-selectin (Homo sapiens), sequence (P16581 whole entry, looked up): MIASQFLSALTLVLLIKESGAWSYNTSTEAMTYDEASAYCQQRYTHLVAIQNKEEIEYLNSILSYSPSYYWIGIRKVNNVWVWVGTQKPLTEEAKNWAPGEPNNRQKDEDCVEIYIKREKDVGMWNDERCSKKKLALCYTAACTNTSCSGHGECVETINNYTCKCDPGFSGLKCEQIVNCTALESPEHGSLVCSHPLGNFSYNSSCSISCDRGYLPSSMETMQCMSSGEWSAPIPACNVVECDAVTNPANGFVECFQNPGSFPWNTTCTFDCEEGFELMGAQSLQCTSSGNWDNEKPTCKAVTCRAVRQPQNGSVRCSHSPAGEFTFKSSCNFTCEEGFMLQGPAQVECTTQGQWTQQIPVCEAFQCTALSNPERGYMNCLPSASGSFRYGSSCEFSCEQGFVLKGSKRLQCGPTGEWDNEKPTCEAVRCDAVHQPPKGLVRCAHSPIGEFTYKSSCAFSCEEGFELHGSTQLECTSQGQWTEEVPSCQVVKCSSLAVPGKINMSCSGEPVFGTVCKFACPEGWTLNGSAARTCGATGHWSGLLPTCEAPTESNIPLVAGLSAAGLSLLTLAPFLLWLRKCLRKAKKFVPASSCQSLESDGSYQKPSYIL

Take `CCCC(CCC)C(=O)O`: the result in test [1], in test [2], in test [3], in [4], in test [5] and in [6] was inactive. Further, the result in test [7], in [8], in test [9], in [10], in test [11] and in [12] was inactive. The outcome in test [13], in test [14], in [15], in [16], in [17] and in [18] was inactive.
Take `O=C(NO)C1(NS(=O)(=O)c2ccc(Oc3ccc(F)cc3)cc2)CCOCC1`: the outcome in [1], in [2], in test [3], in [4], in [5] and in test [6] was inactive. For the same molecule, the outcome in test [7], in test [8], in test [9], in test [10], in [11] and in test [12] was inactive. For the same molecule, the result in test [13], in test [14], in test [15], in test [16], in test [17] and in test [18] was inactive.
Consider `CCCCCCCC/C=C\CCCCCCCC(=O)OC[C@@H](O)[C@H]1OC[C@H](O)[C@H]1O`, for which the outcome in [1], in test [2], in [3], in [4], in test [5] and in [6] was inactive. The result in test [7], in [8], in test [9], in test [10], in test [11] and in [12] was inactive. In addition, the result in [13], in test [14], in test [15], in test [16], in test [17] and in [18] was inactive.
Consider `CC(C)CCCCCCOC(=O)C1CCCCC1C(=O)OCCCCCCC(C)C` (configuration not stated), for which the outcome in test [1], in [2], in test [3], in [4], in test [5] and in test [6] was inactive. The outcome in [7], in test [8], in test [9], in test [10], in test [11] and in [12] was inactive. The result in test [13], in test [14], in test [15], in [16], in test [17] and in test [18] was inactive.
With `NNC(=O)c1ccncc1`, the result in test [1], in [2], in test [3], in test [5], in [6] and in [7] was inactive. Further, the outcome in test [8], in test [9], in [10], in test [11], in [19] and in test [12] was inactive. The result in [13], in test [14], in [15], in test [16], in test [20] and in [17] was inactive. Further, the outcome in test [18] was inactive.
`FC(F)=C(F)C(F)(F)C(F)(F)C(F)(F)C(F)(F)C(F)(F)C(F)(F)F`: the result in test [1], in test [2], in test [3], in [4], in test [5] and in test [6] was inactive. The outcome in [7], in test [8], in test [9], in test [10], in [11] and in test [12] was inactive. Besides, the result in test [13], in [14], in test [15], in test [16], in test [17] and in test [18] was inactive.
The term AC50 denotes the midpoint of the concentration-response curve, whichever way the signal moves. As to `OC(O)(C(F)C(O)(O)C(F)(F)F)C(F)(F)F`, the result in test [1], in test [2], in test [4], in test [6], in test [7] and in test [8] was inactive. Further, the result in [9], in [10], in test [11], in test [12], in test [13] and in test [14] was inactive. Also, the outcome in [15], in test [16], in test [17] and in test [18] was inactive. The AC50 was 30 µM (active) and 36.3 µM (active) in [3]; 1.12 µM (active) and 13 µM (active) in test [5].
